Test systems include RPMI-8226 leukemia; OVCAR-8 ovarian; OVCAR-5 ovarian; OVCAR-4 ovarian; SK-OV-3 ovarian; IGROV1 ovarian; OVCAR-3 ovarian; HS 578T breast; NCI/ADR-RES ovarian; T-47D breast; BT-549 breast; MDA-MB-435 melanoma; SW-620 colon; MCF7 breast; HCT-116 colon; HCC-2998 colon; KM12 colon.
Holding throughout (experiment): NCI-60 one-dose screen, 48 h (100 = growth as untreated, 0 = no growth, -100 = all killed)
Conditions in all cases: 10 µM unless noted

Molecules are shown by their SMILES. About 83,000 compounds went through this panel and 20% of them were active in at least one assay; those are over-represented in the sample as a whole.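 Step 1: grow cells in 96-well plates. Step 2: add test compound at a single concentration. Step 3: incubate 48 h. Step 4: record percent growth.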 Values without a mark were called inactive. Activity calls are given as the source filed them. Rule for the calls: active = growth percent below 10; inactive = the rest.

Turning to `CCCCCCCCCCCCCCCCCCNC(=O)[C@H]1CSC(c2ccc(OC)c(F)c2)N1` (stereo partly specified), the growth is -46.8% (active) in the assay with RPMI-8226 leukemia; -22.8% (active) with OVCAR-8 ovarian; -13.3% (active) in the assay with OVCAR-5 ovarian; 76.9% with OVCAR-4 ovarian; 88.1% in the assay on SK-OV-3 ovarian; 30.2% with IGROV1 ovarian. The growth with OVCAR-3 ovarian is -3.45% (active); with HS 578T breast, 32.6%; with NCI/ADR-RES ovarian, -36.8% (active); with T-47D breast, -62.5% (active); in the assay on BT-549 breast, -60.2% (active); in the assay with MDA-MB-435 melanoma, -83% (active). The growth was -60.2% (active) in the assay on SW-620 colon; -67.9% (active) with MCF7 breast; -72.7% (active) in the assay with HCT-116 colon; -57.5% (active) in the assay on HCC-2998 colon; -50.2% (active) in the assay on KM12 colon.
With `CN(C)c1ccc(/C=C\C2=[N+](C)c3ccccc3C2(C)C)cc1`, the growth in the assay on RPMI-8226 leukemia is 66.5%; in the assay on OVCAR-8 ovarian, 20.8%; with OVCAR-5 ovarian it was 27.9%; with OVCAR-4 ovarian it was 35.5%; in the assay on SK-OV-3 ovarian it was -11.6% (active); with IGROV1 ovarian, 9.25% (active). The growth was -9.9% (active) with OVCAR-3 ovarian; 9.83% (active) in the assay on HS 578T breast; 84.1% in the assay with NCI/ADR-RES ovarian; 0.627% (active) in the assay with T-47D breast; -4.12% (active) in the assay with BT-549 breast; 3.88% (active) in the assay on MDA-MB-435 melanoma. The growth is 10.3% with SW-620 colon; 3.95% (active) in the assay on MCF7 breast; 7.97% (active) in the assay on HCT-116 colon; 23.4% with HCC-2998 colon; -21.1% (active) with KM12 colon.
As for `C=C1CCC2C3(C)COC(c4cccc(Cl)c4)OC3CCC2(C)C1/C=C/C1=CCOC1=O` (stereo unspecified), the growth was 51.8% with RPMI-8226 leukemia; 71.5% with OVCAR-8 ovarian; 84.3% in the assay on OVCAR-5 ovarian; 53.7% in the assay on OVCAR-4 ovarian; 78.1% in the assay with SK-OV-3 ovarian; 88.9% with IGROV1 ovarian. The growth in the assay with OVCAR-3 ovarian was 76.9%; in the assay with HS 578T breast, 96.1%; in the assay with NCI/ADR-RES ovarian it was 44%; in the assay with T-47D breast it was 27.7%; in the assay on BT-549 breast, 55.9%; with MDA-MB-435 melanoma, 79.4%. The growth in the assay with SW-620 colon is 78.4%; in the assay with MCF7 breast it was 42%; in the assay with HCT-116 colon, 28.9%; in the assay with KM12 colon, 74.3%.
Take `COCCOc1ccc(-c2nc3ccc(-c4nc5ccc(N6CCN(C)CC6)cc5[nH]4)cc3[nH]2)cc1`: the growth in the assay with RPMI-8226 leukemia is 28.4%; in the assay on OVCAR-8 ovarian, -39% (active); in the assay on OVCAR-5 ovarian, 45.3%; in the assay on OVCAR-4 ovarian it was 14.1%; in the assay with SK-OV-3 ovarian it was 7.92% (active); with IGROV1 ovarian, 28.3%. Further, the growth in the assay on OVCAR-3 ovarian was 2.47% (active); in the assay on HS 578T breast, -3.7% (active); in the assay with NCI/ADR-RES ovarian, 100%; with T-47D breast, 2.28% (active); in the assay with BT-549 breast it was -30.5% (active); in the assay on MDA-MB-435 melanoma, -43.6% (active). For the same compound, the growth was 4.55% (active) in the assay with SW-620 colon; 17.7% in the assay with MCF7 breast; -57.6% (active) with HCT-116 colon; -52.7% (active) with HCC-2998 colon; 46.2% in the assay with KM12 colon.
For `COc1ccc(-n2c(C)nc3c(c(C)nn3-c3ccccc3)c2=O)cc1`, the growth with RPMI-8226 leukemia is 5.55% (active); in the assay on OVCAR-8 ovarian, 6.61% (active); in the assay on OVCAR-5 ovarian it was 30.6%; in the assay on OVCAR-4 ovarian, 36.8%; in the assay on SK-OV-3 ovarian, 45.1%; with IGROV1 ovarian, 20.3%. Besides, the growth with OVCAR-3 ovarian is -32.6% (active); in the assay on HS 578T breast, 21.6%; with NCI/ADR-RES ovarian, -12.9% (active); with T-47D breast it was 55.9%; in the assay on BT-549 breast it was 9.9% (active); in the assay with MDA-MB-435 melanoma, 4.94% (active). Further, the growth is 23.1% with SW-620 colon; 11.5% with MCF7 breast; 3.27% (active) in the assay with HCT-116 colon; 16.6% in the assay with HCC-2998 colon; 11.3% in the assay with KM12 colon.
Turning to `O=C(/C=C/c1cc2ccccc2[nH]c1=O)/C=C/c1cc2ccccc2[nH]c1=O`, the growth was -16.8% (active) in the assay with RPMI-8226 leukemia; 4.07% (active) in the assay with OVCAR-8 ovarian; 15.6% with OVCAR-5 ovarian; 38.3% in the assay with OVCAR-4 ovarian; 8.82% (active) in the assay with SK-OV-3 ovarian; -23.6% (active) in the assay with IGROV1 ovarian. In addition, the growth was -58% (active) with OVCAR-3 ovarian; 19.9% in the assay with HS 578T breast; 57.2% in the assay on NCI/ADR-RES ovarian; 15.2% in the assay with T-47D breast; -45.5% (active) in the assay on BT-549 breast; -41.6% (active) in the assay with MDA-MB-435 melanoma. For the same compound, the growth was -39.5% (active) in the assay with SW-620 colon; -42.3% (active) with MCF7 breast; -71.1% (active) in the assay on HCT-116 colon; -88.9% (active) in the assay on HCC-2998 colon; -83.7% (active) in the assay on KM12 colon.
Regarding `Cc1ccc(-c2nc(/C=N/Nc3cc(C)nc4ccc(Br)cc34)c(C)o2)cc1`, the growth in the assay on RPMI-8226 leukemia was -38.5% (active); with OVCAR-8 ovarian, -63.5% (active); with OVCAR-5 ovarian, -68.7% (active); in the assay on OVCAR-4 ovarian, -94.3% (active); with SK-OV-3 ovarian it was 105%; with IGROV1 ovarian it was -77.3% (active). The growth was -94.8% (active) in the assay on OVCAR-3 ovarian; 102% in the assay with HS 578T breast; -69.9% (active) with NCI/ADR-RES ovarian; -8.4% (active) with T-47D breast; 86.3% in the assay on BT-549 breast; -95.1% (active) in the assay on MDA-MB-435 melanoma. Also, the growth in the assay on SW-620 colon was -84.7% (active); in the assay on MCF7 breast, -78.6% (active); with HCT-116 colon, -65.8% (active); in the assay with HCC-2998 colon, -63.4% (active); with KM12 colon, -39.9% (active).
`NS(=O)(=O)N(c1cc(C(F)(F)F)cc(C(F)(F)F)c1)C1CCN(Cc2ccc(F)cc2)CC1`: the growth is 28.1% in the assay on RPMI-8226 leukemia; 73.2% in the assay with OVCAR-8 ovarian; 90.9% with OVCAR-5 ovarian; 72.4% with OVCAR-4 ovarian; 87.9% in the assay on SK-OV-3 ovarian; 61.9% with IGROV1 ovarian. The growth in the assay with OVCAR-3 ovarian is 60%; with HS 578T breast, 84%; with NCI/ADR-RES ovarian, 51.3%; with T-47D breast, 37.2%; in the assay on BT-549 breast, 81%; in the assay with MDA-MB-435 melanoma, 70.1%. Moreover, the growth in the assay on SW-620 colon is 63.8%; in the assay on MCF7 breast, 49.6%; with HCT-116 colon, 38%; in the assay with KM12 colon, 40.2%.
`CN(C)c1ccc(C2Nc3ccccc3-n3cccc32)cc1` (stereo unspecified): the growth in the assay on RPMI-8226 leukemia is 80.2%; with OVCAR-8 ovarian it was 94.5%; with OVCAR-5 ovarian, 72%; in the assay with OVCAR-4 ovarian, 87.1%; in the assay with SK-OV-3 ovarian it was 104%; in the assay on IGROV1 ovarian it was 55%. Moreover, the growth was 92.8% with OVCAR-3 ovarian; 95.5% with HS 578T breast; 105% in the assay on NCI/ADR-RES ovarian; 55.6% in the assay on T-47D breast; 99.8% in the assay on BT-549 breast; 96.5% in the assay with MDA-MB-435 melanoma. The growth is 97.6% with SW-620 colon; 38.4% in the assay on MCF7 breast; 97.4% in the assay on HCT-116 colon; 85.2% in the assay on HCC-2998 colon; 97.7% with KM12 colon.

The values are drawn from PubChem BioAssay (NCI).
